Laboratory results as given in PubChem BioAssay AID2185 (Vanderbilt High Throughput Screening Facility, 2009).
Entries with a potency or affinity are not part of this list. Active and inactive are the calls of the source. The rule behind the calls is not given here.

Each compound was assayed against Metabotropic glutamate receptor 4 (Rattus norvegicus) (UniProt P31423) (assay: PubChem AID 2185). Settings: HEK/GIRK cells expressing rat mGluR4, thallium flux PAM; active compounds read high.
Chain of Metabotropic glutamate receptor 4 (Rattus norvegicus) (P31423 whole entry, looked up): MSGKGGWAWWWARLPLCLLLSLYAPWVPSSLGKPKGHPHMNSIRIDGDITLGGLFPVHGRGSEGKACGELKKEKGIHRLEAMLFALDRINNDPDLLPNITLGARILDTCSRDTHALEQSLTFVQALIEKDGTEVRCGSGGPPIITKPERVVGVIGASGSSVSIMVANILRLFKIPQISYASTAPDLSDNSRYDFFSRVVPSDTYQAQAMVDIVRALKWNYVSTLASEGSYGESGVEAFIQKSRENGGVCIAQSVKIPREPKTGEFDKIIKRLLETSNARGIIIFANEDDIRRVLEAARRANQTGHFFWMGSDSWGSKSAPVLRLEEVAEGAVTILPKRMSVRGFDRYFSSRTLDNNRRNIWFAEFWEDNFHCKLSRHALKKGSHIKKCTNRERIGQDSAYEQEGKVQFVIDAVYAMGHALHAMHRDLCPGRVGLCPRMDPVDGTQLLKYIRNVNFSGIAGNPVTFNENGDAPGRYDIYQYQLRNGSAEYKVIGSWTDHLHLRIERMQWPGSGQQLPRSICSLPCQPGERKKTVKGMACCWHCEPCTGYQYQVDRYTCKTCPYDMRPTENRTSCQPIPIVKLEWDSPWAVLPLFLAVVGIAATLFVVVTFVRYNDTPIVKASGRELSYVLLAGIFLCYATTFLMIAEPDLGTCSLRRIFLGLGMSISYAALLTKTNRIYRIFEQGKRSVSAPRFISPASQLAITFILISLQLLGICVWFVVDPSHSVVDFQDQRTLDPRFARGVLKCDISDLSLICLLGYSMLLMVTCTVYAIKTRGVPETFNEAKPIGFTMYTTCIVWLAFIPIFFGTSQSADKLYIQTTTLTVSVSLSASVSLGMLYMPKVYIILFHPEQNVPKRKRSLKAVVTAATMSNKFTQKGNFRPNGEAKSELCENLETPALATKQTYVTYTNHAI

% glutamate max, inactive:
O=C(Nc1cccc(C(F)(F)F)n1)c1ccccn1 25.1%
O=C(Nc1ccc(N2CCCS2(=O)=O)cc1)c1ccccn1 30.1%
COc1cc(NC(=O)c2ccccn2)ncn1 25.5%
